Bioassay records as filed in PubChem BioAssay.
Hits are enriched below; roughly 6% of the tested compounds scored in any of these assays.
D3 ag: agonists of human D3 dopamine receptor | P35462 | D3R DiscoveRx beta-arrestin cells, luminescence, 90 min | max activation, % | 410,000 tested, 0.58% active | AID 652048; in the data active means max activation above about 30%; further: 0% is about no effect
Target sequence (P35462 whole entry, looked up): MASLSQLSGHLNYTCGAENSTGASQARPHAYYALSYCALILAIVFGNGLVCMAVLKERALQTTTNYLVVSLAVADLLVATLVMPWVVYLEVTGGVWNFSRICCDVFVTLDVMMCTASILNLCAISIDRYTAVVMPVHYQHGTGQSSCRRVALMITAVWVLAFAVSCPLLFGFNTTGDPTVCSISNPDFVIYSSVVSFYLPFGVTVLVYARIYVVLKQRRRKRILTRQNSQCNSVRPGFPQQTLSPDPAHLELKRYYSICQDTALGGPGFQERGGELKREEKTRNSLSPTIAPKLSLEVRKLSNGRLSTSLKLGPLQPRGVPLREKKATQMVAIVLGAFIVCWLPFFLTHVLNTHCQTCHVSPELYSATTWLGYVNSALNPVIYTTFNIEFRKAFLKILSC
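Cells at 1500/well, incubated overnight, then treated with pinned compounds (dopamine as control) for 90 min at 37 degrees C. DiscoveRx reagent added for 30 - 60 minutes at room temperature; luminescence read.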
D1 PAM: potentiators of human D1 dopamine receptor; P21728; HEK293 TREx D1 cells, calcium flux, dopamine EC20 potentiation; potentiation, % at 10 µM; 360,000 tested, 0.036% active; in the data active means potentiation above about 30%; further: 0% is about no effect
DRD3 antagonist: blocks the human D3 dopamine receptor. D3R cells, DiscoveRx beta-arrestin luminescence, antagonist mode; hits give low values. max response, negative = inhibition, %. P35462. 360,000 tested, 2.5% active; in the data active means max response below about -50%; inconclusive means no clear call, values can overlap the other calls; further: on the % scale 0 is the no-effect control and ±100 the full control effect
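Cells plated overnight at 1500 cells/well, then exposed to library compounds with dopamine controls for 90 minutes at 37 degrees C. DiscoveRx reagent added for 30–60 minutes at room temperature; luminescence read, quantitative HTS format.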
D1 antagonist: blocks dopamine activation of the human D1 receptor. HEK293 TREx D1 cells, calcium flux, dopamine EC80; hits give low values. activity change, negative = inhibition, % at 10 µM. 360,000 tested, 3.2% active; in the data active means activity change below about -30%; further: on the % scale 0 is the no-effect control and ±100 the full control effect
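Kinetic fluorescence of a calcium dye serves as the read-out. D1-expressing Hek293 Trex cells, induced overnight at 30 C, are exposed to compound for 180 s before an EC80 dopamine addition, then read 180 s further.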
D1 agonist: agonists of human D1 dopamine receptor; P21728; HEK293 T-REx D1 cells, calcium flux, agonist mode; activation, % at 2 µM; 360,000 tested, 1% active; AID 504660; in the data active means activation above about 30%; further: 0% is about no effect
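Tetracycline-induced HEK293 TREx D1 cells, force-coupled to calcium signalling, were dye-loaded with a no-wash calcium kit. Compound was pin-added after a 10 s baseline. Fluorescence was read kinetically at 1 cycle/s for 180 s, with calcium rises flagged as agonism.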
* = called active by the depositor; ? = inconclusive; . = no result shown.

SMILES	D3 ag	D1 PAM	DRD3 antagonist	D1 antagonist	D1 agonist
CCOC(=O)C1(CCOc2ccccc2)CCN(Cc2ccc(O)c(Cl)c2)CC1	-17	-6	-69*	-39*	24
Cc1ccc(-c2noc(CCC(=O)NCCCN3CCN(c4cccc(Cl)c4)CC3)n2)cc1	-26	-9	?	-73*	82*
Cc1nc2ncnn2c(C)c1CCC(=O)O	3	-2	7	-37*	1
COc1ccc(OC)c(C2Nc3c(C)cc(C)cc3-c3cc(C)nn32)c1 (stereo unspecified)	-6	-3	.	-6	2
CN=c1scc(-c2ccco2)n1/N=C/c1ccc(O)c(O)c1	51*	-11	-10	1	7
CCc1nnc(NC(=O)COc2ccccc2[N+](=O)[O-])s1	-9	0	-8	-20	1
CCc1ccc(OCCCSc2nc(-c3ccc(C(C)(C)C)cc3)nc3cc(=O)[nH]n23)cc1	5	3	.	6	1
CC(C)CNC(=O)COC(=O)CCC(=O)c1ccc(Cl)cc1	9	4	1	7	13
COc1ccccc1CCN1CCCC(CN(C)CC(C)(C)CO)C1 (stereo unspecified)	-9	-2	-27	22	1
Cc1ccc(NC(=O)C(NC2CCCc3ccccc32)c2ccccc2)cc1Cl (stereo unspecified)	-17	7	-8	-23	9
COc1ccc(/C=C/c2nc(C#N)c(N3CCN(c4ccccc4)CC3)o2)cc1OC	-1	4	.	-10	0
COCCCn1c(SCc2nnc(-c3ccccc3)o2)nc2sc3c(c2c1=O)CCC3	11	-6	14	6	1
COc1cccc(NC(=O)c2nnn(Cc3cccc(C(F)(F)F)c3)c2N)c1	-11	-4	.	-7	63*
CC1CCN(S(=O)(=O)c2ccc3c(c2)oc(=O)n3CC(=O)NCc2ccc(F)cc2)CC1	-4	1	.	-57*	87*
Cc1cccc(CCNC(=O)C2CCC(CNS(=O)(=O)c3ccccc3)CC2)c1 (stereo unspecified)	-13	2	.	5	4
CNc1ncnc2c1ncn2[C@H]1CN(Cc2cccc3ccccc23)C[C@@H](CO)O1	111*	.	25	.	.
Cc1sc(NC(=O)c2sc3nc4c(C)cccc4cc3c2N)c(C#N)c1C	1	0	6	23	55*
Cc1ccc(C)c(NC(=S)NC(NC(=O)Cc2cccc3ccccc23)C(Cl)(Cl)Cl)c1 (stereo unspecified)	6	0	-50*	-3	1
CCCOc1ccc(-c2nonc2NC(=O)c2cc(OC)c(OC)c(OC)c2)cc1OCCC	-17	-2	.	-1	38*
CCOc1cc(/C=N/NC(=O)CSc2nncn2C)ccc1OC(=O)c1ccc(Cl)cc1	-3	-5	-3	-55*	-1
Cc1ccc(NC(=O)CSc2ccc(-c3ccc4c(c3)OCO4)nn2)cc1F	14	-4	6	-2	-1
CC(=O)OCc1c(C(F)(F)F)nn(C)c1Oc1ccccc1	-7	-2	0	-14	-1
Cc1ccc(C)c(NS(=O)(=O)c2ccccc2C)c1	1	-4	1	-19	4
CCCCCCSc1ccc(-c2nc3ccccn3c2NCCCC)cc1	82*	1	82	-5	1
COc1ccc(CN2C3CCCC2CC(NC(=O)Nc2ccccc2)C3)cc1 (stereo unspecified)	-7	-8	-64*	-7	8
SMILES	D3 ag	D1 PAM	DRD3 antagonist	D1 antagonist	D1 agonist
COc1cccc2cc(-c3nc(Nc4cccc(C)c4)sc3C)c(=O)oc12	80*	-2	.	9	3
CCN(CC(=O)Nc1ccc(NC(C)=O)cc1)C(=O)/C=C/c1ccc(C)o1	-6	.	1	-15	5
CC(=O)N1C[C@H]2CON(C)[C@H]2C[C@H]1c1ccc(-c2cccnc2)cc1	4	.	-8	.	.
Cc1oc2ccc(OCc3ccc(Br)cc3)cc2c1C(=O)O	4	-9	21	-3	0
O=C(Nc1ccc(Cl)c(Cl)c1)Nc1ccon1	1	-3	1	-23	26
CCN1CCN(CC(=O)Nc2nc3ccc(OC)cc3s2)CC1	-1	0	-66*	-8	2
CCOc1ccc(-n2cc(-c3ccccc3)c3c(N4CCC(C)CC4)ncnc32)cc1	10	1	.	18	-3
COc1ccc(-c2cc(C(=O)NCc3ccccc3)no2)cc1OC	-9	0	9	2	37*
CCc1nc2nc(C)c(NS(=O)(=O)c3ccc(C(C)(C)C)cc3)c(=O)n2[nH]1	7	0	.	-72*	0
CCN(c1ccccc1)S(=O)(=O)c1ccc(NC(=O)c2nc(SC)ncc2Cl)cc1	0	0	.	0	3
CSc1ccc(OC2(C)CCN(Cc3ccc(C(C)C)cc3)C2)cc1 (stereo unspecified)	-12	.	-61*	.	.
Cn1c(-[n+]2c(-c3ccccc3)cc(-c3ccccc3)cc2-c2ccccc2)nc2c([N+](=O)[O-])cccc21	-12	-8	-60*	-13	11
O=C(C[n+]1ccc(C(=O)c2ccccc2)cc1)Nc1ccc(C(F)(F)F)cc1	-13	-3	-11	-43*	2
CN1CCN(c2ccc3c(c2)OC[C@@H](Cc2ccccc2)NS3(=O)=O)CC1	-6	.	-25	.	.
Cc1ccccc1CNC(=O)c1ccccc1C	-8	0	-17	-27	0
O=C(O)c1ccc(NC2=C/C(=N/S(=O)(=O)c3ccccc3)c3ccccc3C2=O)cc1	-20	-3	-92*	17	1
COc1ccc(CN2C(=O)C(Cc3ccccc3)Nc3ncnc(N4CCCCC4)c32)cc1 (stereo unspecified)	-24	11	-53*	24	1
Clc1ccc(N2CCN(c3ncnc4c3nc3n4CCCC3)CC2)cc1	-1	1	.	1	7
Cc1cc(C)c(C#N)c(SCC(=O)Nc2ccc(S(=O)(=O)Nc3onc(C)c3C)cc2)n1	4	0	-54*	11	1
CCOC(=O)Cc1csc(NC(=O)NC2(C(F)(F)F)Oc3cc(Cl)c(Cl)cc3O2)n1	16	-2	86	-25	35*
CC(C)n1c(CNC(=O)c2ccccc2F)nnc1SCC(=O)NC1CCCCC1	3	.	5	.	.
CC(C)CC(=O)NC(Nc1ccc([N+](=O)[O-])cc1)C(Cl)(Cl)Cl (stereo unspecified)	-1	-3	-11	-40*	25
CC1(C)CC(NC(=O)CSc2ccccc2)CC(C)(C)N1	4	-1	-8	-34*	1
CCCCC(=O)Nc1cccc(C(C)O)c1 (stereo unspecified)	.	-8	.	-4	2
